Most compounds without a hit are left out; they make up all but 21% or so of the library.
TDP1 cell noCPT – qHTS for Inhibitors of human tyrosyl-DNA phosphodiesterase 1 (TDP1): qHTS in cells in absence of CPT; DT40 Tdp1-/- hTDP1 cells, no CPT, ATP luminescence, 48 h; 15% of 420,000 active; AID 686978, 2013; Potency, µM (top dose mostly 46.2 µM), for inactives: at the top dose activity change, negative = growth inhibition, actives largely listed as inhibitors; further: potency means the concentration at half of the fitted maximal effect; nearly all actives have a fitted effect of over 55% in size
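DT40 Tdp1-/-;hTDP1 cells, no CPT (DMSO vehicle only), 400 cells/well; compounds pin-transferred; ≥48 hr, 37 °C; CellTiter-Glo 30 min RT dark, luminescence read.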
VP16 counter – counter-screen for ROR gamma inhibitors: Gal4-VP16 reporter | Potency, µM (top dose mostly 53.6 µM), inactives show top-dose activity, negative = inhibition, most hits filed as inhibitors | 3.5% of 310,000 active | Drosophila S2 Gal4-VP16 UAS-luciferase, luminescence, 20 h;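 further: Gal4-VP16 expression switched on by copper sulfate through the metallothionein promoter; potency means the concentration at half of the fitted maximal effect; nearly all actives have a fitted effect of over 50% in size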
RORgamma inh – ROR gamma (mouse) transcription inhibition | Potency, µM (titrated, usually from 53.6 µM), for the others: at the top dose activity change, negative = inhibition, actives largely listed as inhibitors | AID 2551 | P51450 | 5.4% of 310,000 active | Drosophila S2 Gal4-RORgamma UAS-luciferase reporter, 20 h; further: potency means the concentration at half of the fitted maximal effect; nearly all actives have a fitted effect of over 60% in size
Target sequence (P51450 whole entry, looked up, the tested form may be a part): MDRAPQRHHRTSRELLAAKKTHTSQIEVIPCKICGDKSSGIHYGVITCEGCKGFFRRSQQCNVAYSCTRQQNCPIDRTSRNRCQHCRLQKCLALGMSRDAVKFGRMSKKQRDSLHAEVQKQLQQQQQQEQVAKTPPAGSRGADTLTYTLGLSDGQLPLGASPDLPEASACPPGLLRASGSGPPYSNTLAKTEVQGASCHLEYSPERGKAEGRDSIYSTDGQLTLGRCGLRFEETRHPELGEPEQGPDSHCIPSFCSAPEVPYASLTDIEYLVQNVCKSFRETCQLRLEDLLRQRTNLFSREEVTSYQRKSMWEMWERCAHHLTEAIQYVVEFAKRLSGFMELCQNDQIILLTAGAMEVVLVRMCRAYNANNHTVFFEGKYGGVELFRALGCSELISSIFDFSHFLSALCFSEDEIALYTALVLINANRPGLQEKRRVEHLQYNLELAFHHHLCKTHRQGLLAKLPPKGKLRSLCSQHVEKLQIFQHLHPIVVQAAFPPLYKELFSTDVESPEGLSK
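Drosophila Schneider cells stably carrying a metallothionein-driven Gal4 DBD–ROR gamma fusion and a UAS-Photinus luciferase reporter were exposed to compound for 1 hr, then induced with copper sulfate (700 uM final) for 20 hr at ambient temperature before luminescence reading.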
DT40 TDP1 CPT – DT40-hTDP1 cell growth loss with CPT; chicken DT40 Tdp1-/-;hTDP1 cells + 20 nM CPT, ATP luminescence, 48 h; Potency, µM (titrated, usually from 46.2 µM), for the others: top-dose activity change, negative = growth inhibition, most hits filed as inhibitors; 12% of 420,000 active; AID 686979; further: potency means the concentration at half of the fitted maximal effect; nearly all actives have a fitted effect of over 55% in size
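Chicken DT40 Tdp1-/- cells stably complemented with human TDP1 were seeded at 400 cells/well in medium containing 20 nM camptothecin, exposed to pin-transferred compounds, and grown at 37 °C for at least 48 hr. Viability was read as ATP luminescence.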
ELG1 DNA repair – blocks ELG1-dependent DNA repair in HEK293T cells; HEK293T ELG1-luciferase reporter, luminescence, 16 h; DNA damage induced by 5-fluorouridine; Potency, µM (top dose mostly 46.1 µM), for the others: top-dose activity change, negative = inhibition, actives largely listed as inhibitors; 2.3% of 330,000 active; AID 504467; further: potency means the concentration at half of the fitted maximal effect; nearly all actives have a fitted effect of over 55% in size
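DMSO vehicle served as the neutral condition. Each well held 2,000 cells given 5-fluorouridine plus compound; after 16 hr at 37 °C/5% CO2, ONE-Glo was added and luciferase measured 30 min later.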
IL-1B inflam inh – blocks inflammasome-driven IL-1 beta release | THP-1 LPS/ATP IL-1B secretion, AlphaLISA, 16 h; stronger effect = lower value | activity change, % at 57.5 µM | AID 743279 | 4.7% of 360,000 active; in the data active means activity change below about -50%; inconclusive means mostly about -30% to -49%
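Secreted IL-1B measured by AlphaLISA bead assay after 16 h compound exposure of THP-1 cells; compounds (final up to 57.5 uM) added 1 h before LPS (250 ng/mL) and ATP (1.25 mM) stimulation; lower signal means less secretion.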
* = called active by the depositor; i = inactive; u = inconclusive; x = not tested or not shown; [ ] = dose if it differs, or a comment. Unless noted, the call rests on the fitted dose curve; in most records, active means well fitted curve in the direction sought with a large enough effect; inconclusive means small, poorly fitted or top-dose-only effect, or another doubt; inactive means no such curve, though single readings can be large; an effect the other way counts as inactive or inconclusive. On the % scale 0 is the no-effect control and ±100 the full control effect.

SMILES | TDP1 cell noCPT | VP16 counter | RORgamma inh | DT40 TDP1 CPT | ELG1 DNA repair | IL-1B inflam inh
CCn1cc(/C=C/C(=O)Nc2ccn(Cc3c(F)c(F)cc(F)c3F)n2)cn1 | 12µM* | -1% | -31% | u | -19% | 8
N#C/C(=C\c1c(Oc2ccc(F)cc2)nc2ccccn2c1=O)c1nc2ccccc2s1 | 12µM* | x | x | u | x | x
Cc1ccc(-c2nc3c4ccccc4n(CC(=O)N4CCN(c5ccc(F)cc5)CC4)c(=O)n3n2)cc1 | -16% | x | x | -7% | x | x
CCOC(=O)C1(C)CCCN1C(=O)c1cccc2ccccc12 (stereo unspecified) | 18µM* | x | x | 12µM* | x | 53
COc1cc(SC)ccc1C(=O)OCC(=O)N1CC(=O)Nc2ccccc21 | u | x | x | -19% | 1% | -24
CC(=O)Nc1ccc(S(=O)(=O)NCCS(=O)(=O)N2CCN(c3ccccc3F)CC2)cc1 | 21µM* | -4% | 14% | 16µM* | -16% | 23
CC(C)c1ccc(NC(=O)CN2C(=O)c3cccc4cccc2c34)cc1 | -7% | x | x | -17% | x | x
COc1cc(/C=C/c2nc(-c3ccccc3O)n[nH]2)cc(OC)c1OC | 15µM* | u | u | 21µM* | u | -121*
O=C(N/N=C/C(Br)=C/c1ccccc1)NC1CCCCC1 | 15µM* | u | u | 9.2µM* | u | -94*
Cc1nc2ccccc2n1C(C)c1nc2ccccc2n1CC(=O)c1ccc(OC(F)(F)F)cc1 (stereo unspecified) | u | x | x | u | x | -3
CC(CC(=O)Nc1ccc2c(c1)c(=O)n(C)n2Cc1ccc(Cl)cc1)C(F)(F)F (stereo unspecified) | 9.2µM* | x | x | u | x | -17
C=C(C)CCC(C)N1CCC(n2nccc2NC(=O)CCCc2ccccc2)CC1 (stereo unspecified) | u | -3% | -7% | u | 1% | -7
COc1ccccc1CCC(=O)N1CCOc2c(cc(-c3cnc4ccccc4c3)cc2OC)C1 | -22% | x | x | 15%[9.04 µM] | x | x
Cc1cc2oc(C(=O)N(Cc3ccccc3F)C3CCS(=O)(=O)C3)c(C)c2cc1Cl (stereo unspecified) | 16µM* | x | x | u | x | x
Cc1cc(C(=O)COC(=O)C2CCN(C(=O)c3ccc(Cl)cc3)CC2)c(C)n1CC1CCCO1 (stereo unspecified) | u | 0% | 21% | u | 10% | 7
N#CCNC(=O)c1nn2c(C(F)(F)F)cc(-c3ccccc3)nc2c1Br | 18% | 3% | -14% | 0% | 0% | 13
CC(C)(C)c1ccc(OCC(=O)Nc2ccc(C(=O)Nc3ccccc3C(=O)O)cc2)cc1 | -8% | 0% | 15% | -14% | u | 18
CCc1cc(/C(Cc2csc(C)n2)=N/O)c(O)cc1O | 23µM* | u | -40% | u | u | -7
Cc1ccc(C(=O)Nc2cccc([N+](=O)[O-])c2)cc1S(=O)(=O)Nc1ccc(NC(=O)c2ccccc2)cc1 | 16µM* | 0% | u | 16µM* | 5.2µM* | 6
N#Cc1ccccc1NC(=O)C(=O)NCC(c1cccnc1)N1CCN(c2ccccc2)CC1 (stereo unspecified) | -18% | x | x | u | x | x
C/C=C/c1ccc(OCC(O)CN(C)Cc2ccc(SC)cc2)c(OC)c1 (stereo unspecified) | 23µM* | -10% | -20% | u | -7% | u
COc1ccc(S(=O)(=O)NC(=O)C2(C)CCN2C(=O)Cc2cc(F)ccc2F)cc1 (stereo unspecified) | -8% | x | x | -5% | x | 22
O=S1(=O)c2c(F)cccc2OC(COCc2ccccc2)CN1C1CCCC1 (stereo unspecified) | 21µM* | x | x | u | x | -6
CCOC(=O)N1CCN(C(=O)CSc2nc3c([nH]c4ccccc43)c(=O)n2CCOC)CC1 | 18µM* | -6% | -7% | u | 7.3µM* | i
COc1ccc2sc(-c3ccc(SC)cc3)c(-c3ccc(O)cc3)c2c1 | u | x | x | u | -4% | -7
SMILES | TDP1 cell noCPT | VP16 counter | RORgamma inh | DT40 TDP1 CPT | ELG1 DNA repair | IL-1B inflam inh
Cc1cccc(N2CCN(c3nc4ccc(C(=O)c5ccccc5)cc4n4cnnc34)CC2C)c1 (stereo unspecified) | 13µM* | x | x | 18µM* | x | x
Clc1ccccc1OCc1nnc(-c2ccccc2Br)o1 | -17% | u | -19% | -7% | u | u
CCCCc1nn2c(=O)cc(COC(=O)c3cccc(NC(=O)CCc4ccccc4)c3)nc2s1 | -9% | x | x | -10% | x | x
CCC(Sc1ccccn1)C(=O)Nc1nnc(C)s1 (stereo unspecified) | -2% | -30% | 10µM* | -17% | 0% | 12
Cc1nc2c(-c3ccccc3)c(C)nn2c(N)c1-c1ccccc1 | 29µM* | u | u | 21µM* | u | -18
O=C(Nc1cccnc1)c1cnn2c(C(F)F)cc(C3CC3)nc12 | 5.2µM* | 12% | -5% | 15µM* | x | -16
COc1ccc(-c2nc3c(C)cc(Br)cn3c2Cc2ccc(C)cc2)cc1OC | u | x | x | u | x | 0
CCOC(=O)C1(CCCc2ccccc2)CCN(C(=O)C2=C(C)OCCO2)CC1 | 21µM* | 24% | u | u | 3% | -80*
CNc1nnc(Sc2ncccc2[N+](=O)[O-])s1 | 16µM* | 11% | -35% | 8.2µM* | -10% | x
O=S1(=O)CCN(C2CCCCCC2)CC1 | -14% | x | x | -9% | x | 16
COc1ccccc1-c1c(C)c(C)nc(N)c1C#N | -8% | -7% | -20% | 3% | -3% | 8
